Experimental data as given in PubChem BioAssay.
Where “and” joins values, the source holds several entries; their conditions need not be identical. Identical values can stand only once. Calls of active or inactive are those of the source.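 The calls were made as follows, unless noted: active = thallium flux through the channel raised or lowered by more than 3 SD from vehicle-only wells, actives on both sides; inactive = the rest.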

How the values were obtained:
[1] = modulation of C. elegans fzo-1 (AID 1259413; call rule not given here;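 also: fzo-1 mutant C. elegans worms in liquid wells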); settings: C. elegans fzo-1 modulator screen, mean read-out; stronger effect = higher value
[2] = P. berghei load reduction in hepatocytes – cell-based, HepG2, luciferase luminescence, HepG2 viability, primary screen (AID 624349; in the data active = parasite load remaining mostly below about 12%, no sharp cut-off; inactive = mostly above about 10%;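 also: 100% = mean of DMSO negative control wells on the same plate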); settings: P. berghei liver stage in HepG2, luciferase luminescence, concentration not given here; parasite load remaining: stronger effect = lower value; viability: measured here: HepG2 viability without parasites
[3] = signal quenchers or enhancers, Cy5 substrate/SSB – biochemical, NIH Clinical Collection, E. coli SSB, artefact control for HCV NS3 helicase inhibitor project (AID 743268; call rule not given here); settings: Cy5-oligo bound E. coli SSB, fluorescence interference
[4] = system: Hepatitis C virus NS3 helicase; assay: blockers of NS3h binding to DNA – biochemical, fluorescence polarization, NIH Clinical Collection, primary screen (AID 743270; call rule not given here); settings: NS3 helicase binding to Cy5-dT15 DNA, stronger effect = higher value, concentration not given here
[5] = biological target: Single-stranded DNA-binding protein (Escherichia coli (strain K12)) (UniProt P0AGE0); assay: SSB-ssDNA binding inhibitors – biochemical, fluorescence polarization, NIH Clinical Collection, counter-screen for HCV NS3 helicase inhibitor project (AID 743271; in the data active = inhibition above about 28%); settings: E. coli SSB-DNA binding, stronger effect = higher value, concentration not given here
[6] = compounds distorting NS3 helicase fluorescence signal – biochemical, NIH Clinical Collection, artefact control for HCV NS3 helicase inhibitor project (AID 743272; call rule not given here;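 also: HCV NS3 helicase with a Cy5 labelled single stranded DNA probe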); settings: fluorescence interference counterscreen, HCV NS3 helicase assay; stronger effect = lower value
F380Y = assay: BK channel mutant inhibitors and activators – cell-based, U2OS BacMam, thallium flux, beta subunits, selectivity assay, profiling panel (AID 1259406); settings: U2OS BacMam BK variants, at 30 µM;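 also: initial slope of Thallos dye fluorescence rise after thallium is added; log ratio against the mean of 0.3% DMSO vehicle wells on the same plate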
F380Y/beta1 = assay: as above; settings: U2OS BacMam BK variants, at 30 µM
F380Y/beta2Delta = assay: as above; settings: U2OS BacMam BK variants, at 30 µM
F380Y/beta4 = assay: as above; settings: U2OS BacMam BK variants, at 30 µM
[7] = biological target: Calcium-activated potassium channel subunit alpha-1 (Homo sapiens) + Leucine-rich repeat-containing protein 26 (Homo sapiens) (UniProt Q12791+Q2I0M4); assay: as above; settings: U2OS BacMam BK variants, F380Y/Slo1WT/gamma1, at 30 µM
Chain of Calcium-activated potassium channel subunit alpha-1 (Homo sapiens) + Leucine-rich repeat-containing protein 26 (Homo sapiens) (Q2I0M4 whole entry, looked up, one chain of several): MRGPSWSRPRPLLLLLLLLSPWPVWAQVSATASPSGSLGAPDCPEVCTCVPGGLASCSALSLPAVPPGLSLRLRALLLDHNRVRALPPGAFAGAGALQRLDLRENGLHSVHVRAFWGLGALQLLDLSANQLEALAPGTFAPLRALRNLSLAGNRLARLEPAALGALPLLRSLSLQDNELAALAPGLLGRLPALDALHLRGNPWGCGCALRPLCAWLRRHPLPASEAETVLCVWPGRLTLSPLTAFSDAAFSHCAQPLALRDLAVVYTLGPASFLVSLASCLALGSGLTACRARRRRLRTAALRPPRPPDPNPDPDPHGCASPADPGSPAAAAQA

R275C = assay: as above; settings: U2OS BacMam BK variants, at 30 µM
R275C/beta1 = assay: as above; settings: U2OS BacMam BK variants, at 30 µM
R275C/beta2Delta = assay: as above; settings: U2OS BacMam BK variants, at 30 µM
R275C/beta4 = assay: as above; settings: U2OS BacMam BK variants, at 30 µM
R275C/Slo1WT/beta2 = assay: as above; settings: U2OS BacMam BK variants, at 30 µM
[8] = viability loss with induced miR-34 in A549 – imaging, A549 dox-inducible miR-34, nuclei and caspase counts, primary screen (AID 1347080;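 active = compounds whose cell count with miR-34 switched on is under 0.7 times the count with it off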); settings: A549 miR-34 inducible, Hoechst nuclei count, 48 h
[9] = galactose survival enhancers in mitochondrial complex I cybrids – cell-based, galactose medium, ATP luminescence, primary screen (AID 1645843;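 active = z-score of at least 1.8 in each of two replicates, scored against plate mean and spread of sample wells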;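 also: positive z means more ATP and so rescue of galactose-driven cybrid death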); settings: complex I mutant cybrid cells, 72 h, stronger effect = higher value
[10] = system: Neuropilin-2 / VEGF-C interaction (human); assay: small molecules blocking Neuropilin-2/VEGF-C interaction – biochemical, microplate binding format, z-score (AID 743281; call rule not given here); settings: microplate NRP2/VEGF-C binding assay; stronger effect = lower value
[11] = MELAS cybrid and Rieske KO viability enhancers – cell-based, MELAS cybrids, Rieske KO mouse fibroblasts, CellTiter-Glo, primary screen (AID 1508586;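 active = mean z-score across replicates of 1.96 or higher in either the MELAS or the Rieske mutant cell line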;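 also: z relative to plate mean and SD of compound and empty wells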); settings: low glucose
[12] = stronger effect = lower value, cell number ratio, induced over uninduced
[13] = measured here: relative caspase fold change +Dox/-Dox
[14] = measured here: total cells with miR-34 induction, stronger effect = lower value
[15] = measured here: total cells without miR-34 induction
[16] = MELAS cybrid survival, CellTiter-Glo 48 h, stronger effect = higher value
[17] = Rieske KO mouse fibroblast survival, CellTiter-Glo 72 h

CC/C(=C(/c1ccccc1)c1ccc(OCCN(C)C)cc1)c1ccccc1
inactive: mean signal [1] 234

N[C@@H](C(=O)N[C@@H]1C(=O)N2C(C(=O)O)=C(CSc3cn[nH]n3)CS[C@H]12)c1ccc(O)cc1 (tested in a mixture with another compound)
72.4%: viability [2]
inactive: parasite load remaining [2] 100% | fluorescence ratio [3] 1.06 | fluorescence ratio [6] 1.01 | log fold change Tl+ flux (F380Y) 0.0279 | log fold change Tl+ flux (F380Y/beta1) -0.0559 | log fold change Tl+ flux (F380Y/beta2Delta) 0.00568 | log fold change Tl+ flux (F380Y/beta4) -0.0478 | log fold change Tl+ flux [7] 0.0418 | log fold change Tl+ flux (R275C) -0.0506 | log fold change Tl+ flux (R275C/beta1) 0.00628 | log fold change Tl+ flux (R275C/beta2Delta) 0.0029 | log fold change Tl+ flux (R275C/beta4) -0.00667 | log fold change Tl+ flux (R275C/Slo1WT/beta2) 0.00247
active: inhibition [4] 21.8% | inhibition [5] 56.1%

CC1(C)O[C@@H]2C[C@H]3[C@@H]4C[C@H](F)C5=CC(=O)C=CC5(C)[C@@]4(F)[C@@H](O)CC3(C)C2(C(=O)CO)O1 (some centres not stated)
inactive: mean signal [1] 256

C[C@]12C=CC(=O)C=C1CC[C@@H]1[C@@H]2[C@@H](O)C[C@@]2(C)[C@H]1CC[C@]2(O)C(=O)COC(=O)CCC(=O)O
inactive: parasite load remaining [2] 128% | fluorescence ratio [3] 1 | inhibition [4] 7.52% | inhibition [5] 4.52% | fluorescence ratio [6] 0.99 | log fold change Tl+ flux (F380Y) -0.0223 | log fold change Tl+ flux (F380Y/beta1) 0.0033 | log fold change Tl+ flux (F380Y/beta2Delta) 0.00204 | log fold change Tl+ flux (F380Y/beta4) -0.00342 | log fold change Tl+ flux [7] -0.00445 | log fold change Tl+ flux (R275C) -0.00218 | log fold change Tl+ flux (R275C/beta1) -0.0173 | log fold change Tl+ flux (R275C/beta2Delta) -0.00108 | log fold change Tl+ flux (R275C/beta4) -0.0167 | log fold change Tl+ flux (R275C/Slo1WT/beta2) -0.0235
72.6%: viability [2]

CN(C)S(=O)(=O)c1ccc2c(c1)/C(=C\CCN1CCNCC1)c1ccccc1S2
inactive: parasite load remaining [2] -2.22% | fluorescence ratio [3] 1.07 | inhibition [4] -0.45% | inhibition [5] 1.81% | fluorescence ratio [6] 0.96 | fold change [8, 12] 0.93 | z-score [9] -0.06 | log fold change Tl+ flux (F380Y) -0.0239 | log fold change Tl+ flux (F380Y/beta1) -0.0463 | log fold change Tl+ flux (F380Y/beta2Delta) -0.0723 | log fold change Tl+ flux (F380Y/beta4) -0.0323 | log fold change Tl+ flux [7] -0.0624 | log fold change Tl+ flux (R275C) -0.0283 | log fold change Tl+ flux (R275C/beta1) 0.0522 | log fold change Tl+ flux (R275C/beta2Delta) 0.019 | log fold change Tl+ flux (R275C/beta4) 0.0353 | log fold change Tl+ flux (R275C/Slo1WT/beta2) 0.0468
1.32: fold change [8, 13]
1.35%: viability [2]
10600: cell count [8, 15]
9850: cell count [8, 14]

CO[C@H]1C=CO[C@@]2(C)Oc3c(C)c(O)c4c(O)c(c5c(c4c3C2=O)NC2(CCN(CC(C)C)CC2)N=5)=NC(=O)C(C)=CC=C[C@H](C)[C@H](O)[C@@H](C)[C@@H](O)[C@@H](C)[C@H](OC(C)=O)[C@@H]1C
56.4%: viability [2]
inactive: parasite load remaining [2] 46.3% | log fold change Tl+ flux (F380Y) 0.00735 | log fold change Tl+ flux (F380Y/beta2Delta) -0.052 | log fold change Tl+ flux (F380Y/beta4) -0.0911 | log fold change Tl+ flux [7] -0.0288 | log fold change Tl+ flux (R275C/beta1) 0.0366 | log fold change Tl+ flux (R275C/beta2Delta) -0.0385 | log fold change Tl+ flux (R275C/beta4) 0.0214 | log fold change Tl+ flux (R275C/Slo1WT/beta2) 0.0234
active: log fold change Tl+ flux (F380Y/beta1) -0.0974 | log fold change Tl+ flux (R275C) -0.134

C=CC1=C(C(=O)O)N2C(=O)[C@@H](NC(=O)C(=NOCC(=O)O)c3csc(N)n3)[C@H]2SC1
69.9%: viability [2]
active: inhibition [4] 27.7% | inhibition [5] 94.9% | log fold change Tl+ flux [7] 0.111
inactive: parasite load remaining [2] 68.9% | fluorescence ratio [3] 1.01 | fluorescence ratio [6] 0.95 | log fold change Tl+ flux (F380Y) 0.0111 | log fold change Tl+ flux (F380Y/beta1) -0.0102 | log fold change Tl+ flux (F380Y/beta2Delta) 0.02 | log fold change Tl+ flux (F380Y/beta4) 0.0293 | log fold change Tl+ flux (R275C) -0.011 | log fold change Tl+ flux (R275C/beta1) -0.021 | log fold change Tl+ flux (R275C/beta2Delta) 0.0194 | log fold change Tl+ flux (R275C/beta4) 0.0168 | log fold change Tl+ flux (R275C/Slo1WT/beta2) 0.00126

CCC(=O)O[C@]1(C(=O)CCl)[C@@H](C)C[C@H]2[C@@H]3CCC4=CC(=O)C=CC4(C)[C@@]3(F)[C@@H](O)CC21C (some centres not stated)
inactive: mean signal [1] 254

C[C@H]1O[C@@H](O[C@H]2[C@@H](O)C[C@H](O[C@H]3[C@@H](O)C[C@H](O[C@H]4CCC5(C)[C@H](CC[C@@H]6[C@@H]5C[C@@H](O)C5(C)C(C7=CC(=O)OC7)CCC65O)C4)O[C@@H]3C)O[C@@H]2C)C[C@H](O)[C@@H]1O (some centres not stated)
inactive: mean signal [1] 250

CC(=O)S[C@@H]1CC2=CC(=O)CCC2(C)[C@H]2CCC3(C)[C@@H](CC[C@@]34CCC(=O)O4)[C@H]12 (some centres not stated)
inactive: mean signal [1] 260

O=C1NC(=O)N(C2CC(O)C(CO)O2)CC1F (configuration not stated)
inactive: mean signal [1] 241

C#C[C@]1(O)CC[C@H]2[C@@H]3CCC4=CC(=O)CC[C@@H]4[C@H]3CCC21C (some centres not stated)
inactive: mean signal [1] 236

CCC(=O)NS(=O)(=O)c1ccc(-c2c(-c3ccccc3)noc2C)cc1
1.74: fold change [8, 13]
10300: cell count [8, 15]
inactive: parasite load remaining [2] 75.3% | z-score [10] 1.11 | mean signal [1] 273 | fold change [8, 12] 0.873 | z-score [9] 0.78 | log fold change Tl+ flux (F380Y) 0.0552 | log fold change Tl+ flux (F380Y/beta2Delta) 0.000846 | log fold change Tl+ flux [7] 0.0287 | log fold change Tl+ flux (R275C) 0.0383 | log fold change Tl+ flux (R275C/beta1) -0.00911 | log fold change Tl+ flux (R275C/beta2Delta) -0.00297
9000: cell count [8, 14]
68.9%: viability [2]

COc1cc(N)c(Cl)cc1C(=O)N[C@@H]1CCN(CCCOc2ccc(F)cc2)C[C@@H]1OC
0.684: fold change [8, 13]
57.3%: viability [2]
6800: cell count [8, 14]
inactive: parasite load remaining [2] 13.5% | fluorescence ratio [3] 1 | inhibition [4] -2.77% | inhibition [5] -0.1% | fluorescence ratio [6] 0.96 | z-score [10] -0.527 | mean signal [1] 277 | fold change [8, 12] 0.991 | z-score [9] -0.47 | log fold change Tl+ flux (F380Y) 0.00662 | log fold change Tl+ flux (F380Y/beta2Delta) 0.0148 | log fold change Tl+ flux [7] -0.0526 | log fold change Tl+ flux (R275C) 0.0357 | log fold change Tl+ flux (R275C/beta1) -0.0487 | log fold change Tl+ flux (R275C/beta2Delta) 0.039
6860: cell count [8, 15]

CC12C=CC(=O)C=C1CC[C@@H]1[C@@H]2[C@@H](O)CC2(C)[C@H]1CC[C@]2(O)C(=O)CO (some centres not stated)
inactive: mean signal [1] 258

COCC1=C(C(=O)OC(C)OC(=O)OC(C)C)N2C(=O)[C@@H](NC(=O)/C(=N\OC)c3csc(N)n3)[C@H]2SC1 (some centres not stated)
-0.177: z-score [11, 17]
inactive: outcome [10] | mean signal [1] 270 | z-score [11, 16] -0.0637

CO[C@H]1C=CO[C@@]2(C)Oc3c(C)c(O)c4c(O)c(c5c(c4c3C2=O)NC2(CCN(CC(C)C)CC2)N=5)=NC(=O)/C(C)=C\C=C/[C@H](C)[C@H](O)[C@@H](C)[C@@H](O)[C@@H](C)[C@H](OC(C)=O)[C@@H]1C
inactive: mean signal [1] 242

CC(=O)OCC(=O)[C@@]1(O)CC[C@H]2[C@@H]3CCC4=CC(=O)CCC4(C)[C@H]3C(=O)CC21C (some centres not stated)
inactive: mean signal [1] 237

CC12C=CC(=O)C=C1CC[C@@H]1[C@@H]2C(=O)CC2(C)[C@H]1CC[C@]2(O)C(=O)CO (some centres not stated)
inactive: mean signal [1] 237

CC1(C)O[C@@H]2C[C@H]3[C@@H]4C[C@H](F)C5=CC(=O)C=CC5(C)[C@H]4[C@@H](O)CC3(C)C2(C(=O)CO)O1 (some centres not stated)
inactive: mean signal [1] 250

CN1CCN2c3ncccc3Cc3ccccc3C2C1 (configuration not stated)
1.2 and 4.96 and 1.4: fold change [8, 13]
0.866 and 0.0762: z-score [11, 17]
9270 and 8700 and 7820: cell count [8, 14]
inactive: parasite load remaining [2] 85% | fluorescence ratio [3] 0.98 | inhibition [4] -1.97% | inhibition [5] -2.76% | fluorescence ratio [6] 0.93 | z-score [10] -0.469 | mean signal [1] 257 | fold change [8, 12] 0.923 and 0.892 and 0.933 | z-score [11, 16] 0.00763 and -0.808 | z-score [9] 0.645 and -0.265
76.9%: viability [2]
10000 and 9750 and 8380: cell count [8, 15]

CC1=C(C/C=C(\C)CCCC(C)CCCC(C)CCCC(C)C)C(=O)c2ccccc2C1=O (configuration not stated)
inactive: mean signal [1] 243
